Measured values reported in PubChem BioAssay (NCATS).
Values joined by “and” are separate entries in the source; they are usually repeats but may differ in a detail not shown here. Equal entries are not always repeated. Results filed as inconclusive are left out. Active and inactive are the calls of the source. Calls come from the whole dose curve; as a rule, active = well fitted curve in the direction sought with a large enough effect; inconclusive = small, poorly fitted or top-dose-only effect, or another doubt; inactive = no such curve, though single readings can be large; an effect the other way counts as inactive or inconclusive.

Tests used:
[1] = Primary qHTS for small molecule stabilizers of the endoplasmic reticulum resident proteome: Secreted ER Calcium Modulated Protein (SERCaMP) assay (AID 1508630); conditions: SH-SY5Y GLuc-SERCaMP (Gaussia luciferase released on ER calcium loss) secretion, thapsigargin, luminescence; series mostly up to 38.4 µM
How it was run: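 GLuc-SERCaMP-expressing SH-SY5Y cells, pretreated 16 h with compound, are challenged with thapsigargin to empty ER calcium stores; after 4 h, coelenterazine is added directly to the medium and luminescence is imaged.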

[2] = Primary qHTS for inhibitors of nuclear receptor binding SET domain protein 2 (NSD2) in an isogenic RCH-ACV NSD2 p.E1099K mutant (9B) (AID 1645876); conditions: RCH-ACV NSD2 E1099K (9B) viability, CellTiter-Glo, 72 h; series mostly up to 44.9 µM; note: nearly all actives have a fitted effect of over 70% in size; note: potency is the fitted concentration of half-maximal effect
[3] = Primary qHTS for inhibitors of nuclear receptor binding SET domain protein 2 (NSD2) in an RCH-ACV wild type WT cells (2C) (AID 1645877); conditions: RCH-ACV (leukaemia line) NSD2 WT (2C) viability, CellTiter-Glo, 72 h; series mostly up to 44.9 µM; note: nearly all actives have a fitted effect of over 70% in size; note: potency is the fitted concentration of half-maximal effect

## COC(=O)Nc1nc2ccc(C(=O)c3ccc(F)cc3)cc2[nH]1
[1]
  Potency: inactive
[2]
  Potency: 1.29 µM (active) and 468 nM (active)

## CC(C)c1ccc(Cn2ccc3c4c(N)nc(NC5CC5)nc4ccc32)cc1
[1]
  Potency: inactive
[2]
  Potency: 372 nM (active)
[3]
  Potency: 417 nM (active)

## Clc1ccc2ncc(-c3cccc(NC4CNC4)n3)n2c1
[1]
  Potency: inactive
[2]
  Potency: inactive

## CN[C@H]1CCc2cc(OC)c(OC)c(OC)c2-c2ccc(OC)c(=O)cc21
[1]
  Potency: inactive
[2]
  Potency: 105 nM (active)
[3]
  Potency: 118 nM (active)

## Cc1nc2cnc3ccc(C#Cc4cccnc4)cc3c2n1-c1ccc(C(C)(C)C#N)cc1
[1]
  Potency: inactive
[2]
  Potency: 7.31 µM (active) and 148 nM (active)
[3]
  Potency: 8.2 µM (active) and 148 nM (active)

## CC(C)(O)CCc1ccc(OCc2cc(-c3cccc(OC(F)F)c3)c3ncccc3c2)cc1
[1]
  Potency: inactive
[2]
  Potency: 20900 nM (active)

## O=c1[nH]nc(Sc2ncc([N+](=O)[O-])s2)n1-c1ccc2c(c1)OCCO2
[1]
  Potency: inactive
[2]
  Potency: 7420 nM (active)

## Cn1c(=O)n(-c2ccc(C(C)(C)C#N)cc2)c2c3cc(-c4cnc5ccccc5c4)ccc3ncc21
[1]
  Potency: inactive
[2]
  Potency: 103 nM (active) and 38.2 nM (active)
[3]
  Potency: 91.6 nM (active) and 42.8 nM (active)

## CN1CCN(c2cc(C(=O)Nc3ccc4c(c3)-c3c(c(C(N)=O)nn3-c3ccc(F)cc3)CC4)c(Cl)cn2)CC1
[1]
  Potency: inactive
[2]
  Potency: 7420 nM (active)
[3]
  Potency: 8330 nM (active)

## CN1c2cc(O)c(N=NC(N)=O)cc2CC1S(=O)(=O)O (stereo not given)
[1]
  Potency: inactive
[2]
  Potency: inactive
[3]
  Potency: inactive

## C[C@]1(CO)CN(c2cc(C(=O)Nc3ccc4c(c3)-c3c(c(C(N)=O)nn3-c3ccc(F)cc3)CC4)c(Cl)cn2)C[C@@]1(C)CO
[1]
  Potency: inactive
[2]
  Potency: 3250 nM (active)
[3]
  Potency: 3250 nM (active)

## COC(=O)Nc1ccc(-c2nc(N3CCOCC3)c3cnn(C4CCN(Cc5cccnc5)CC4)c3n2)cc1
[1]
  Potency: inactive
[2]
  Potency: 833 nM (active)
[3]
  Potency: 662 nM (active)

## CCc1c2c(nc3ccc(O)cc13)-c1cc3c(c(=O)n1C2)COC(=O)[C@]3(O)CC
[1]
  Potency: inactive
[2]
  Potency: 8.3 nM (active)
[3]
  Potency: 4.7 nM (active)

## Nc1cc(C(F)(F)F)c(-c2cc(N3CCOCC3)nc(N3CCOCC3)n2)cn1
[1]
  Potency: inactive
[2]
  Potency: 578 nM (active) and 1.18 µM (active)

## CN1CC[C@@H](c2c(O)cc(O)c3c(=O)cc(-c4ccccc4Cl)oc23)[C@@H](O)C1
[1]
  Potency: inactive
[2]
  Potency: 372 nM (active)

## COc1cc2ncn(-c3cc(OCc4ccccc4C(F)(F)F)c(C(N)=O)s3)c2cc1OC
[1]
  Potency: inactive
[2]
  Potency: 562 nM (active) and 1.05 µM (active)

## CN(c1ncccc1CNc1nc(Nc2ccc3c(c2)CC(=O)N3)ncc1C(F)(F)F)S(C)(=O)=O
[1]
  Potency: inactive
[2]
  Potency: 5170 nM (active)
[3]
  Potency: 8330 nM (active)

## COc1cccc2nc(-c3cccs3)nc(NN3C(=O)C=C(C)C3=O)c12
[1]
  Potency: inactive
[2]
  Potency: 372 nM (active)
[3]
  Potency: 263 nM (active)

## CCN(CC)CCCCNc1ncc2cc(-c3cc(OC)cc(OC)c3)c(NC(=O)NC(C)(C)C)nc2n1
[1]
  Potency: inactive
[2]
  Potency: 16.4 µM (active) and 14.8 µM (active)
[3]
  Potency: 14.6 µM (active) and 14.8 µM (active)

## c1cc(-c2cnn3cc(-c4ccc(OCCN5CCCCC5)cc4)cnc23)ccn1
[1]
  Potency: inactive
[2]
  Potency: 3.66 µM (active) and 3.72 µM (active)
[3]
  Potency: 2.91 µM (active) and 3.32 µM (active)

## Cc1nc(N)ncc1-c1nc(N2CCOCC2)c2sc(C(C)(C)O)cc2n1
[1]
  Potency: inactive
[2]
  Potency: 81.7 nM (active) and 590 nM (active)
[3]
  Potency: 115 nM (active) and 468 nM (active)

## CC[C@@]1(O)C(=O)OCc2c1cc1n(c2=O)Cc2cc3cc(O)ccc3nc2-1
[1]
  Potency: inactive
[2]
  Potency: 20.9 nM (active)

## COc1cc2c(Nc3ccc(NC(=O)c4ccccc4)cc3)ncnc2cc1OCCCN1CCOCC1
[1]
  Potency: inactive
[2]
  Potency: 5.15 µM (active) and 4.68 µM (active)

## Cc1cn2c(-c3cn[nH]c3)cnc2c(Nc2ccc(C(=O)N3CCNCC3)cc2F)n1
[1]
  Potency: inactive
[2]
  Potency: 9160 nM (active)
[3]
  Potency: 12900 nM (active)

## N#CCNC(=O)c1ccc(-c2ccnc(Nc3ccc(N4CCOCC4)cc3)n2)cc1
[1]
  Potency: inactive
[2]
  Potency: 817 nM (active) and 2.63 µM (active)
[3]
  Potency: 1.15 µM (active) and 2.95 µM (active)

## Nc1ccccc1NC(=O)c1ccc(CNC(=O)OCc2cccnc2)cc1
[1]
  Potency: inactive
[2]
  Potency: 578 nM (active) and 742 nM (active)
[3]
  Potency: 459 nM (active) and 662 nM (active)

## CN1CCN(c2ccc3nc(-c4c(N)c5c(F)cccc5[nH]c4=O)[nH]c3c2)CC1
[1]
  Potency: inactive
[2]
  Potency: 1.3 µM (active) and 742 nM (active)
[3]
  Potency: 1.16 µM (active) and 742 nM (active)

## CCN1CCN(Cc2ccc(-c3cc4c(N[C@H](C)c5ccccc5)ncnc4[nH]3)cc2)CC1
[1]
  Potency: inactive
[2]
  Potency: 9340 nM (active)
[3]
  Potency: 7420 nM (active)
